Mtb FBA inh – inhibits M. tuberculosis FBA enzyme; 360,000 tested, 2.3% active; purified M. tuberculosis FBA, fluorescence read-out; P9WQA3; inhibition, % at 1 µM
Target sequence (P9WQA3 whole entry, looked up): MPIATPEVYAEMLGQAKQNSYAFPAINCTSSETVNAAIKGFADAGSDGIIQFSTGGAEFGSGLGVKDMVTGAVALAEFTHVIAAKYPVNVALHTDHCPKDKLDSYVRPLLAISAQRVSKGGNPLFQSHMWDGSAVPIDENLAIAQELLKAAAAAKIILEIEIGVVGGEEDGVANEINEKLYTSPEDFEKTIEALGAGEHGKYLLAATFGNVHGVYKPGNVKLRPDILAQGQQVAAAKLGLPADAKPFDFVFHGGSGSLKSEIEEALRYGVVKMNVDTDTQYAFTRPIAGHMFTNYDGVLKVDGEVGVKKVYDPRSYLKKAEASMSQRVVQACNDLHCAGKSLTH
BioA inh – inhibitors of Mycobacterium tuberculosis BioA enzyme; inhibition, % at 9.99 µM; purified M. tuberculosis BioA enzyme, plate reader; 360,000 tested, 0.096% active; in the data active = inhibition above about 40%
GDH-TPI counter-1 – inhibits GDH-TPI coupling enzymes, artifact for Mtb FBA screen; inhibition, % at 4.8 µM; AID 588335; GDH-TPI coupled enzyme counterscreen, NADH absorbance; 360,000 tested, 1.2% active; in the data active = inhibition above about 30%
Rv3671c inh – inhibits the M. tuberculosis serine protease Rv3671c | inhibition, % at 5.96 µM | 320,000 tested, 0.048% active | AID 2606 | P9WHR9; in the data active = inhibition above about 38%;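 also: extracellular domain of Rv3671c used as enzyme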
FadD28 binding – inhibitors of Mycobacterium tuberculosis FadD28 bisubstrate binding. inhibition, % at 12.5 µM. 360,000 tested, 0.22% active. FadD28 bisubstrate probe binding, fluorescence polarization. AID 588549; in the data active = inhibition above about 8.5%, passing the limit was not always enough
Mtb FBA confirm – confirmation of M. tuberculosis fructose-bisphosphate aldolase inhibitors; inhibition, % at 1 µM; shares compounds with Mtb FBA inh; AID 651616; 5,600 tested, 78% active; purified M. tuberculosis FBA, fluorescence read-out
GDH-TPI counter-2 – counter-screen for M. tuberculosis FBA inhibitors: GDH-TPI coupled enzyme inhibition; shares compounds with Mtb FBA inh; GDH-TPI coupled enzyme counterscreen, fluorescence; inhibition, % at 1 µM; 5,600 tested, 81% active; AID 652141; in the data active = inhibition above about 10%
Hits are given with their value; – = inactive; · = no result shown; + = active, no number. This is a sample that favours compounds with a hit; in the whole collection about 3% have one here. Rule as the data show it, unless noted: active = inhibition above about 27%; inactive = the rest.

SMILES | Mtb FBA inh | BioA inh | GDH-TPI counter-1 | Rv3671c inh | FadD28 binding | Mtb FBA confirm | GDH-TPI counter-2
C[C@@H]1CN([C@H](C)CO)C(=O)c2cccc(NC(=O)C3CCCCC3)c2O[C@H]1CN(C)CC1CC1 | · | – | · | · | · | · | ·
Cc1cc(=O)oc2cc(NC(=O)Cc3ccccc3[N+](=O)[O-])ccc12 | 63 | – | – | – | – | 30 | 19
O=C(NCc1ccncc1)C1Cc2c(-c3ccc4c(c3)OCO4)ccnc2O1 (stereo unspecified) | 45 | – | – | · | – | 59 | 44
COc1cc2sc3cc(NCC[C@@H]4CCCN4C)ccc3c(=O)c2cc1OC | 32 | – | 42 | – | – | + | 194
COc1cc(/C=N/NC(=O)C2=NNC(=O)C2C)ccc1O (stereo unspecified) | – | · | – | – | – | · | ·
Nc1ccc(C#Cc2ccc3oc4ccccc4c(=O)c3c2)cc1 | – | – | – | – | – | · | ·
CCCC#Cc1cnc2c(c1)C(=O)N([C@@H](C)CO)C[C@H](C)[C@@H](CN(C)C(=O)CCN1CCCCC1)O2 | · | – | · | · | · | · | ·
CCCOc1ccc(C(=O)NNC(=S)NC(=O)c2cc(-c3ccc(Cl)cc3)nc3ccccc23)cc1 | – | – | – | – | – | · | ·
COc1ccc2oc(=O)c(C(=O)N3CCN(C(=O)c4ccccc4)CC3)cc2c1 | 27 | · | – | – | – | 119 | 92
COc1ccc2cc(C(=O)NCc3ccccc3)[nH]c2c1 | – | – | – | · | – | · | ·
O=C(C[C@@H]1C=C[C@@H](NC(=O)Nc2ccc(F)cc2)[C@H](CO)O1)NCc1ccccn1 | · | – | · | · | · | · | ·
CCOC(=O)c1oc2nc(C)c3c(c2c1N)CC(C)(C)OC3 | 34.0 | · | – | – | – | 100.4 | 75.2
Cc1cccc(CNc2ncnc3ccc(-c4ccc5c(c4)OCO5)cc23)c1 | – | – | – | – | – | · | ·
Cc1c(NC(=O)C(C)C)cccc1-c1nc2ncccc2o1 | 29 | – | – | – | – | – | –
Oc1cccc(Nc2c3ccccc3nc3ccccc23)c1 | 65 | – | – | – | – | – | 18
Clc1ccc(SCc2cn3ccccc3n2)cc1 | 61 | · | – | – | – | + | +
COc1ccc(-c2ccc(CCC(=O)O)n2C(C)C)cc1 | 32.1 | – | – | – | – | 163.2 | 113.9
CCC(=O)Nc1cc2nn(-c3ccc(OC)cc3)nc2cc1C | 65.9 | – | – | – | – | 39.0 | 27.9
CN1CCN(C(=O)C[C@@H]2C=C[C@@H](NC(=O)Cc3ccccn3)[C@@H](CO)O2)CC1 | · | – | · | · | · | · | ·
COc1ccc(C(=O)NCc2ccc3c(c2)cc(C)n3C)cc1 | – | – | – | – | – | · | ·
CN(C)c1ccc(/C=C/c2ccc3c4ccccc4ccc3[n+]2-c2ccccc2)cc1 | 35.7 | – | – | · | – | 121.6 | 100.5
N#Cc1c(-c2ccccc2F)cc(-c2cccnc2)nc1N | 110 | – | – | – | – | – | –
Cc1cc(=O)oc2c(C)c(OCC(=O)N3CCC(C(=O)O)(c4ccccc4)CC3)ccc12 | 35 | – | – | – | – | – | –
Nc1ccc2oc3ccccc3c2c1 | 27 | · | – | – | – | – | –
CO[C@@H]1CC[C@H]2CCOc3ccc(C#N)cc3C(=O)N(C)[C@@H](C)C(=O)N(C)C[C@@H]1O2 | · | – | · | · | · | · | ·
SMILES | Mtb FBA inh | BioA inh | GDH-TPI counter-1 | Rv3671c inh | FadD28 binding | Mtb FBA confirm | GDH-TPI counter-2
CC1CCc2nc(/C(C#N)=C/c3ccncc3)sc2C1 (stereo unspecified) | 28 | · | – | – | – | – | –
CCCC(=O)Nc1ccc2c(c1)C(=O)N(C)[C@@H]1CC[C@@H](CC(=O)N3CCCCC3)O[C@@H]1CO2 | · | – | · | · | · | · | ·
Cc1ccc(C2OC34CCCCCC3C(C#N)(C(=N)O4)C2(C#N)C#N)cc1 (stereo unspecified) | 69.7 | · | – | – | – | 119.2 | 102.3
CCN(CC)c1ccc(-c2sc(Nc3ccccc3)n[n+]2-c2ccc(F)cc2)cc1 | – | – | – | – | – | · | ·
FC(F)(F)c1ccccc1/C=N/Nc1ccccn1 | – | · | – | – | – | · | ·
CCOc1ccccc1Oc1coc2cc(OC(=O)c3ccco3)ccc2c1=O | 32.1 | – | – | – | – | 28.6 | 21.2

Assay outcomes: PubChem BioAssay, several laboratories
